Assay [1] can be described thus: qHTS assay to identify small molecule HDAC inhibitors - cell viability counter screen (AID 1259365). Further: series mostly up to about 92 µM; nearly all actives have a fitted effect of over 50% in size. Put shortly:
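Measured quantity is CellTiter-Glo luminescence from wild-type HCT-116 cells after compound incubation of 2hr at 37C, 5% CO2; reagent developed 30min at room temperature.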
In general terms: In qHTS, concentration-response curves come from the screen itself.

A short description of assay [2]: qHTS assay to identify small molecule agonists of the sonic hedgehog signaling (Shh) pathway - cell viability counter screen (AID 1259366). Further: nearly all actives have a fitted effect of over 50% in size. Put shortly: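 In quantitative high-throughput format, 3T3 Gli1-Luc cells were exposed to compounds for 24hr and multiplexed for viability using CellTiter-Fluor, incubated 1hr at 37C before the fluorescence read.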
Assay [3] in a line: qHTS assay to identify small molecule antagonists of the sonic hedgehog signaling (Shh) pathway - cell viability counter screen (AID 1259367). Further: nearly all actives have a fitted effect of over 55% in size. Put shortly:
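NIH/3T3-derived Gli1-Luc reporter cells (2,000 per well) rested 4 hr at 37 C, then received DMSO compounds plus conditioned medium. After 23 hr of treatment, CellTiter-Fluor was added for 1 hr at 37C and fluorescence read.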

The nature of assay [4]: qHTS assay to identify small molecule agonists of the sonic hedgehog signaling (Shh) pathway (AID 1259368; calls by dose curve;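 further: NIH/3T3-derived 3T3Gli1-Luc cells carrying a stable Gli1-driven firefly luciferase reporter; series mostly up to about 92 µM; nearly all actives have a fitted effect of over 15% in size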). Put shortly: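 A Gli1 transcriptional response element controlled firefly luciferase in 3T3Gli1-Luc cells. Compounds and a positive control were added 4 hr after plating, and cells were incubated a further 24 hr at 37 C before luminescence detection.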
Assay [5] is described as follows: qHTS assay to identify small molecule antagonists of the sonic hedgehog signaling (Shh) pathway (AID 1259369; calls by dose curve; further: nearly all actives have a fitted effect of over 45% in size; further: potency means the concentration at half of the fitted maximal effect). The gist of the method: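 For antagonist detection, the reporter line received test compounds together with conditioned medium, incubated 24hr at 37 C, 5% CO2, then luminescence was recorded following 30min room-temperature luciferase reagent incubation.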

The target in assay [6] is Estrogen receptor beta (Homo sapiens) (UniProt Q92731). Description: qHTS assay to identify small molecule agonists of the estrogen receptor beta (ER-beta) signaling pathway (AID 1259377; active means well fitted activation curve with a large enough effect in the signal ratio in the repeat runs, not every such curve was filed as active; the % refers to the signal ratio; further: potency means the concentration at half of the fitted maximal effect). The gist of the method:
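Reporter cells (HEK293T, ER-beta-UAS-bla) receive compounds or DMSO after a 6 hr pre-incubation. They then incubate 16 hr at 37C/5% CO2, and fluorescence from LiveBLAzer B/G substrate is measured after 2 hours at room temperature.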

Assay [7] in a line: qHTS assay to identify small molecule agonists of the androgen receptor (AR) signaling pathway in the presence of an antagonist - cell viability counter screen (AID 1259379).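 Further: MDA-kb2 human breast cancer cells carrying an MMTV luciferase reporter; series mostly up to about 92 µM; nearly all actives have a fitted effect of over 25% in size.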 Put shortly: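 Seed MDA-kb2 at 3,000 cells/well; incubate 5 hr, 37C, 0% CO2. Add nilutamide to 3.0uM final, then pin compounds at 15 concentrations. Incubate 16 hr. Add CellTiter-Fluor at 15 hr, read fluorescence after 1 hr.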

The nature of assay [8]: qHTS assay to identify small molecule agonists of the estrogen receptor beta (ER-beta) signaling pathway - cell viability counter screen (AID 1259380). Further: nearly all actives have a fitted effect of over 30% in size. Put shortly:
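CellTiter-Glo read, 30 min RT, same wells as bla assay; cells ER-beta-UAS-bla HEK293T; 16 hr compound, 37C; medium 2% charcoal-stripped FBS.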

The target of assay [9] is Androgen receptor (Homo sapiens) (UniProt P10275). Description: qHTS assay to identify small molecule agonists of the androgen receptor (AR) signaling pathway in the presence of an antagonist (AID 1259381; calls by dose curve; further: nearly all actives have a fitted effect of over 15% in size). Put shortly:
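Test compounds at 15 concentrations were incubated for 16hr with MDA-kb2 reporter cells in presence of 3.0uM nilutamide (final). Signal: ONE-Glo luciferase luminescence.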

Assay [10] concerns the target Estrogen receptor beta (Homo sapiens) (UniProt Q92731). Description: qHTS assay to identify small molecule antagonists of the estrogen receptor beta (ER-beta) signaling pathway (AID 1259378; active means well fitted inhibition curve with a large enough effect in the signal ratio in the repeat runs, not every such curve was filed as active; the % refers to the signal ratio). Put shortly: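 ER-beta-UAS-bla HEK293T (GripTite) cells in 2% charcoal-stripped FBS medium were preincubated 6 hr at 37C, dosed with compound, then stimulated with 1 nM E2 (final) for 16 hr; beta-lactamase reporter read by B/G FRET fluorescence after 2 hr substrate loading.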

Inconclusive results are not listed. Active and inactive are the calls of the source. Unless noted, the call rests on the fitted dose curve; in most records, active means well fitted curve in the direction sought with a large enough effect in the repeat runs; inconclusive means weak or mixed curves; inactive means no such curve, though single readings can be large; an effect the other way counts as inactive or inconclusive.

Drawing on PubChem BioAssay (Tox21), this text covers outcome and Potency for eight compounds.

Sequence of Estrogen receptor beta (Homo sapiens) (Q92731 whole entry, looked up): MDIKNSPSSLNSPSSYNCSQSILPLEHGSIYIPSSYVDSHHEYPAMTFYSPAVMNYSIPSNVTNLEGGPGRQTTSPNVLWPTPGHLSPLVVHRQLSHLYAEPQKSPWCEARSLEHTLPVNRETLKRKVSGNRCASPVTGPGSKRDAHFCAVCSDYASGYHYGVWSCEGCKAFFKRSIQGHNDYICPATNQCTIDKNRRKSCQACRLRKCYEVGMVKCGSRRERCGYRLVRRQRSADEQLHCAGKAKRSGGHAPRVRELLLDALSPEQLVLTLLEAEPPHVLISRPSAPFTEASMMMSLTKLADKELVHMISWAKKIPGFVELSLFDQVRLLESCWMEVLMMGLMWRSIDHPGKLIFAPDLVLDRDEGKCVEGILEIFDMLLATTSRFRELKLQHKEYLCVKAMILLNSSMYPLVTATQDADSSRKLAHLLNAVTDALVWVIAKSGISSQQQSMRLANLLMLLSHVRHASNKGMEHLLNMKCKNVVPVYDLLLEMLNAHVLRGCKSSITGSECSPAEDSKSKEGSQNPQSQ
Sequence of Androgen receptor (Homo sapiens) (P10275 whole entry, looked up): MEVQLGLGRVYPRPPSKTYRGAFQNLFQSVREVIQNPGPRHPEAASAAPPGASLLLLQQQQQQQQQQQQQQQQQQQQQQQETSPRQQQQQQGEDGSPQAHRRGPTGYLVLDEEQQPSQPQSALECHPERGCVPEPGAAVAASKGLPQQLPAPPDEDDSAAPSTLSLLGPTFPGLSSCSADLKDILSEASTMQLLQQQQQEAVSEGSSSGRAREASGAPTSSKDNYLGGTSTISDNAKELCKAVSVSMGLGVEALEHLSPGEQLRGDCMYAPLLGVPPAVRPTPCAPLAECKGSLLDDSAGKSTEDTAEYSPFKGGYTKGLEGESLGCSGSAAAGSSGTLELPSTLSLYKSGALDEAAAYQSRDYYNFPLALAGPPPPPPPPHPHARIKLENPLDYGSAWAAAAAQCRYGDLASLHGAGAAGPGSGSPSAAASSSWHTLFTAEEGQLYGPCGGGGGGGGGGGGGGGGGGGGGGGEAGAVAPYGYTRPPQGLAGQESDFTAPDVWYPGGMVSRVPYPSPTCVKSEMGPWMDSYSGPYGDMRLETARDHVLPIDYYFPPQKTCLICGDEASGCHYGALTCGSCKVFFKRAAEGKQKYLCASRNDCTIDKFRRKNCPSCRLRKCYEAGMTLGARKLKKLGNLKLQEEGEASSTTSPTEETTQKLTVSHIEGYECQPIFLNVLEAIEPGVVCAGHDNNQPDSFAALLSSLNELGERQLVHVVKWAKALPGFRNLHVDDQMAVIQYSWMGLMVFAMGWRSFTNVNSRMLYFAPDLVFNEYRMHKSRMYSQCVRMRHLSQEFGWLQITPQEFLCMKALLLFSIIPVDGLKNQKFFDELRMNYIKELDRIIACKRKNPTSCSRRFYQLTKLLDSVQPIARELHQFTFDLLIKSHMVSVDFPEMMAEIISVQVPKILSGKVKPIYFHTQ

Consider `COc1cc2c3cc1Oc1cc(ccc1O)C[C@@H]1c4c(cc(OC)c(O)c4Oc4ccc(cc4)C[C@@H]3N(C)CC2)CC[N+]1(C)C`, for which the compound was called inactive in assay [1], in assay [4] and in assay [8]. Moreover, the Potency entry in [2], in assay [3], in assay [5] and in [7] was “inactive” throughout. Besides, in assay [6], the Potency is 26.6 µM (active).

`O=C(O)c1c(Cl)ccc(Cl)c1Cl`: the result in assay [1], in assay [4] and in assay [8] was inactive. For the same compound, the Potency result in assay [2], in [3], in [5] and in assay [7] was “inactive” throughout.

Turning to `COc1cccc2sc(N)nc12`, the call in assay [1], in assay [4] and in [9] was inactive. Moreover, the Potency result in assay [2], in assay [3] and in assay [7] was “inactive” in each case. Further, the Potency in assay [5] is 24.5 µM (active).

Consider `NS(=O)(=O)c1cc2c(cc1Cl)NC(CC1CCCC1)NS2(=O)=O` (stereo not given), for which the compound was classed as inactive in [1], in assay [4], in assay [10] and in assay [8]. Moreover, the Potency entry in [2], in assay [3], in assay [6] and in assay [7] was “inactive” in each case.

As for `C[C@H](CCC(=O)O)[C@H]1CC[C@H]2[C@@H]3[C@H](O)C[C@@H]4C[C@H](O)CC[C@]4(C)[C@H]3C[C@H](O)[C@]12C`, the call in assay [1], in assay [4] and in assay [8] was inactive. For the same compound, the Potency result in assay [2], in assay [3], in [5] and in [7] was “inactive” in each case.

As to `O=C(O)C(=O)Nc1cccc(-c2nn[nH]n2)c1`, the call in assay [1], in assay [4] and in assay [8] was inactive. The Potency entry in assay [2], in assay [3], in assay [5] and in assay [7] was “inactive” in each case.

Take `CCN(CC)C(=O)C1CN2CCc3cc(OC)c(OC)cc3C2CC1OC(C)=O` (stereo not given): the call in assay [1], in assay [4], in [8] and in assay [9] was inactive. Besides, the Potency entry in assay [2], in assay [3], in [5] and in assay [7] was “inactive” in each case.

As for `Cc1ccccc1C`, the compound was classed as inactive in [1], in assay [4], in assay [10] and in assay [8]. The Potency entry in [2], in assay [3], in [6] and in assay [7] was “inactive” each time.
